Among the data in PubChem BioAssay (EPA / NIEHS) are outcome and AC50 values, retold here.

Where “and” joins values, the source holds several entries; their conditions need not be identical. Equal entries are not always repeated. Inconclusive results are not listed. Calls of active or inactive are those of the source. The calls were made as follows, unless noted: active = hit-call score of the fitted dose curve at least 0.9, where 1 is the maximum; inconclusive = response in the unintended direction; inactive = score below 0.9.

The target of assay [1] is human RAR-related Orphan Receptor beta (RORb), RORB (gene 6096) (UniProt Q92753). Kind of assay: ATG_RORb_TRANS: Attagene TRANS-FACTORIAL HepG2 Assay for human RAR-related Orphan Receptor beta (RORb) (AID 2283010). The method, boiled down:
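Transfect HepG2 with multiple GAL4-UAS reporter transcription units; dose chemicals for 24 h; isolate RNA, reverse-transcribe and PCR-amplify reporter sequences; label, digest and resolve fragments by capillary electrophoresis; fit increases relative to DMSO.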

The target of assay [2] is human RAR-related Orphan Receptor gamma (RORg), RORC (gene 6097) (UniProt P51449). Kind of assay: ATG_RORg_TRANS: Attagene TRANS-FACTORIAL HepG2 Assay for human RAR-related Orphan Receptor gamma (RORg) (AID 2283011). The method, boiled down:
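Readout: reporter transcript induction (RT-PCR, fluorescent primer extension, capillary electrophoresis) after 24 h compound exposure of transiently transfected HepG2 cells carrying a RORg-Gal4 chimera and GAL4-UAS reporters; DMSO served as baseline, with increasing signal fitted.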

The target in assay [3] is human Retinoid X Receptor beta (RXRb), RXRB (gene 6257) (UniProt P28702). Description: ATG_RXRb_TRANS: Attagene TRANS-FACTORIAL HepG2 Assay for human Retinoid X Receptor beta (RXRb) (AID 2283013). The essentials: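 Chimeric receptor-Gal4 activity was assessed in transiently transfected human HepG2 cells after 24 h exposure. Transcripts from GAL4-UAS reporters were quantified by fluorescent RT-PCR and capillary electrophoresis, with DMSO as negative control and baseline.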

Assay [4] has as its target human Thyroid Receptor alpha (THRa1), THRA (gene 7067) (UniProt P10827). Kind of assay: ATG_THRa1_TRANS: Attagene TRANS-FACTORIAL HepG2 Assay for human Thyroid Receptor alpha (THRa1) (AID 2283014). The method, boiled down:
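HepG2 cells transiently transfected with multiplexed GAL4-UAS reporter units for exogenous chimeric THRa1-Gal4; reporter mRNA measured 24 h after dosing by RT-PCR, 6-FAM labelling, HpaI digestion and capillary electrophoresis. Gain-of-signal fitted versus DMSO baseline.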

Read-out in assay [5]: E-selectin (Homo sapiens) (UniProt P16581)
Kind of assay: BSK_3C_Eselectin: BioMAP Diversity Plus: 3C Assay for Eselectin Biomarker Activity (AID 2283015; active = hit-call score of the fitted dose curve at least 0.9, where 1 is the maximum; inactive = score below 0.9;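 as to outcome: cell surface E-selectin protein quantified by ELISA 24 h after dosing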). The conditions noted are these: primary human endothelial cells (HUVEC); actives raise or lower the signal. The method, boiled down:
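Primary human umbilical vein endothelial cells (3C system) were dosed with chemical and cell-surface E-selectin measured by ELISA 24 h later. Bidirectional curve fitting used DMSO as negative control and baseline.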

Read-out in assay [6]: Interleukin-1 alpha (IL1a), IL1A (gene 3552)
Description: BSK_BE3C_IL1a: BioMAP Diversity Plus: BE3C Assay for Interleukin-1 alpha (IL1a) Biomarker Activity (AID 2283016; active = hit-call score of the fitted dose curve at least 0.9, where 1 is the maximum; inactive = score below 0.9). The conditions noted are these: primary human bronchial epithelial cells; actives raise or lower the signal. The method, boiled down: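 Signal from IL-1a ELISA, taken 24 h after chemical dosing of human bronchial epithelial cells, is compared with DMSO as baseline using bidirectional curve fitting.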

Read-out in assay [7]: Monocyte Chemoattractant Protein-1 (MCP1), CCL2 (gene 6347)
Description: BSK_3C_MCP1: BioMAP Diversity Plus: 3C Assay for Monocyte Chemoattractant Protein-1 (MCP1) Biomarker Activity (AID 2283017; active = hit-call score of the fitted dose curve at least 0.9, where 1 is the maximum; inactive = score below 0.9). The note with it: primary human endothelial cells (HUVEC); actives raise or lower the signal. The essentials:
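Primary human umbilical vein endothelial cells (3C system) were exposed to test chemical for 24 h, after which MCP-1 was quantified by ELISA. Activity was fitted bidirectionally against DMSO as negative control and baseline.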

Read-out in assay [8]: Human Leukocyte Antigen - DR isotype (HLADR), HLA-DRA (gene 3122)
Description: BSK_3C_HLADR: BioMAP Diversity Plus: 3C Assay for Human Leukocyte Antigen - DR isotype (HLADR) Biomarker Activity (AID 2283019; active = hit-call score of the fitted dose curve at least 0.9, where 1 is the maximum; inactive = score below 0.9;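 as to outcome: ELISA of cell-surface HLA-DR on HUVEC 24 h after dosing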). The note with it: primary human endothelial cells (HUVEC); actives raise or lower the signal. The essentials:
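Primary human umbilical vein endothelial cells (3C system) were dosed with compound and cell-surface HLA-DR was quantified by ELISA at 24 h. Activity was fitted bidirectionally against DMSO as negative control and baseline.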

Assay [9] addresses Retinoic acid receptor RXR-alpha (Homo sapiens) (UniProt P19793). Description: ATG_RXRa_TRANS: Attagene TRANS-FACTORIAL HepG2 Assay for human Retinoid X Receptor alpha (RXRa) (AID 2283012). The essentials: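 Measures exogenous chimeric NR-GAL4 activity in transfected HepG2 liver cells after 24 h of dosing. Induced reporter mRNA was detected by RT-PCR with capillary electrophoresis, and gain of signal was analysed against DMSO.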

Read-out in assay [10]: Monocyte Chemoattractant Protein-1 (MCP1), CCL2 (gene 6347)
Description: BSK_4H_MCP1: BioMAP Diversity Plus: 4H Assay for Monocyte Chemoattractant Protein-1 (MCP1) Biomarker Activity (AID 2283018; active = hit-call score of the fitted dose curve at least 0.9, where 1 is the maximum; inactive = score below 0.9). The conditions noted are these: primary human endothelial cells (HUVEC); actives raise or lower the signal. The essentials:
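Endothelial cells from umbilical vein were treated with test chemical, then after 24 h MCP-1 levels were quantified by ELISA; endpoint values came from bidirectional fitting with DMSO as baseline of activity.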

Sequence of human RAR-related Orphan Receptor gamma (RORg), RORC (gene 6097) (P51449 whole entry, looked up, the tested form may be a part): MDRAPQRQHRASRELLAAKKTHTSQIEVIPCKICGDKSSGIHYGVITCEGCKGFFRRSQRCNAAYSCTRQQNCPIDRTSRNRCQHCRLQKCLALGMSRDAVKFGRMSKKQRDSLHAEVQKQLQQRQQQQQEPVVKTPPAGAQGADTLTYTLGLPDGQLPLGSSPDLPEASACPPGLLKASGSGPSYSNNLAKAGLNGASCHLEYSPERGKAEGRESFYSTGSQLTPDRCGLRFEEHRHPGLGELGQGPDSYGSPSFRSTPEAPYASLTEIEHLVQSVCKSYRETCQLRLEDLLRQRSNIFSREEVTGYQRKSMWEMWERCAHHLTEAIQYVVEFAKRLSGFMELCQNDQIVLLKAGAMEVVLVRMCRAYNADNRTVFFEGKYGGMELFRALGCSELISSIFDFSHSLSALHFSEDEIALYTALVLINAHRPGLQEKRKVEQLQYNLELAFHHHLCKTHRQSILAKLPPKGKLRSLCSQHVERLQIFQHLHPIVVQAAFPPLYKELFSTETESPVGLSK
Sequence of E-selectin (Homo sapiens) (P16581 whole entry, looked up): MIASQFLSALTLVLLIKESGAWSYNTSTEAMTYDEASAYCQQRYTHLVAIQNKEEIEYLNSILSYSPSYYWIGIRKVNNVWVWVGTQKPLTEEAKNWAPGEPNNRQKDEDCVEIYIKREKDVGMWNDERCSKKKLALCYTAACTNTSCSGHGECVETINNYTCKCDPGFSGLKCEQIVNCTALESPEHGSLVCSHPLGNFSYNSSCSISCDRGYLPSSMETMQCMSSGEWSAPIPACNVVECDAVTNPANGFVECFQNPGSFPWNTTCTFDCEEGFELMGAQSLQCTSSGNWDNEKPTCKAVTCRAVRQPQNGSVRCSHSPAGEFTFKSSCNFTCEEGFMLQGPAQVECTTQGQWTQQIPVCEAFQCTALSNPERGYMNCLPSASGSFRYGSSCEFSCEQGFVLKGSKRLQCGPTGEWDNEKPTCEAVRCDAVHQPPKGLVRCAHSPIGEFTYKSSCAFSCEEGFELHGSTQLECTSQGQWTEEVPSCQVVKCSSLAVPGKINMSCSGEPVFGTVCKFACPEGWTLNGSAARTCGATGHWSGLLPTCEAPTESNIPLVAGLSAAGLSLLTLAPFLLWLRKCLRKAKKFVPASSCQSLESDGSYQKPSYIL
Sequence of human Thyroid Receptor alpha (THRa1), THRA (gene 7067) (P10827 whole entry, looked up, the tested form may be a part): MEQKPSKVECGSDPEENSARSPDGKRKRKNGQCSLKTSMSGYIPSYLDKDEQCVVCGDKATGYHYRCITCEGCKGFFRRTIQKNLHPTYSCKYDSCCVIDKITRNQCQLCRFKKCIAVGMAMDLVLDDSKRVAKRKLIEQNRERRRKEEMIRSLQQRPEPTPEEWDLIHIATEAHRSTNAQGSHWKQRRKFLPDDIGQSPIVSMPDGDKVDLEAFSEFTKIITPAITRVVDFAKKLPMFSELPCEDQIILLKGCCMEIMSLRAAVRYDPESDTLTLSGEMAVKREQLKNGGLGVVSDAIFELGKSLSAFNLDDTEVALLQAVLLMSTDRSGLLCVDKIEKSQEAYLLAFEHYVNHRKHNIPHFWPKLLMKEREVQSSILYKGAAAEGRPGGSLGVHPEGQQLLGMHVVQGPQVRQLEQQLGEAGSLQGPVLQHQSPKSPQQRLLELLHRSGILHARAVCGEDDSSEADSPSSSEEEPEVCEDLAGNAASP
Sequence of human Retinoid X Receptor beta (RXRb), RXRB (gene 6257) (P28702 whole entry, looked up, the tested form may be a part): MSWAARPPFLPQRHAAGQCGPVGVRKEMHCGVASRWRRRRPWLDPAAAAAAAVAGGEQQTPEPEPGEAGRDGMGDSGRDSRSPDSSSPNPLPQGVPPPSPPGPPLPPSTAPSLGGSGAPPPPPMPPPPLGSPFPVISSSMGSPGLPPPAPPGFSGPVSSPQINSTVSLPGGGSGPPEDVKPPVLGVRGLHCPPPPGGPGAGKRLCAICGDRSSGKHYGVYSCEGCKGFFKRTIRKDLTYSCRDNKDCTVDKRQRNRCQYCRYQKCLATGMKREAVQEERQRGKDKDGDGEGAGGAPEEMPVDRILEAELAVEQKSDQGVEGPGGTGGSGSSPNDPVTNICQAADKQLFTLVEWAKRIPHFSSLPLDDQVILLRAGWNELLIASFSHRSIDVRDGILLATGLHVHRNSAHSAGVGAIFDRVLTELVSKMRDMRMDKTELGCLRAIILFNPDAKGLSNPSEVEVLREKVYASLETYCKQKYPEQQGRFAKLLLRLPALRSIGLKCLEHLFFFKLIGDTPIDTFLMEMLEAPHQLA
Sequence of Retinoic acid receptor RXR-alpha (Homo sapiens) (P19793 whole entry, looked up, the tested form may be a part): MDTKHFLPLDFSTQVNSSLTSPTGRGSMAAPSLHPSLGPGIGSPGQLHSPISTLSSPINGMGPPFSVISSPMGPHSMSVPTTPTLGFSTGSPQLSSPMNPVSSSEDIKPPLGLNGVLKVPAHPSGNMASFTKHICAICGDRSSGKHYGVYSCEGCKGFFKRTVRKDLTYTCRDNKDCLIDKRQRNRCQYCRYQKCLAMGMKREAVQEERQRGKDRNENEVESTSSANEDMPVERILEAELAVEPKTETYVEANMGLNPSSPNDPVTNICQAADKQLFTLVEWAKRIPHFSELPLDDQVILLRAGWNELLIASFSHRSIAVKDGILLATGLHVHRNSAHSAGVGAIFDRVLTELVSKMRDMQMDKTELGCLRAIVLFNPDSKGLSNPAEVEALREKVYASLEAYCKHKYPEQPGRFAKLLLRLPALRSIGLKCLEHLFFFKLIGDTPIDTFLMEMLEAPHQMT
Sequence of human RAR-related Orphan Receptor beta (RORb), RORB (gene 6096) (Q92753 whole entry, looked up, the tested form may be a part): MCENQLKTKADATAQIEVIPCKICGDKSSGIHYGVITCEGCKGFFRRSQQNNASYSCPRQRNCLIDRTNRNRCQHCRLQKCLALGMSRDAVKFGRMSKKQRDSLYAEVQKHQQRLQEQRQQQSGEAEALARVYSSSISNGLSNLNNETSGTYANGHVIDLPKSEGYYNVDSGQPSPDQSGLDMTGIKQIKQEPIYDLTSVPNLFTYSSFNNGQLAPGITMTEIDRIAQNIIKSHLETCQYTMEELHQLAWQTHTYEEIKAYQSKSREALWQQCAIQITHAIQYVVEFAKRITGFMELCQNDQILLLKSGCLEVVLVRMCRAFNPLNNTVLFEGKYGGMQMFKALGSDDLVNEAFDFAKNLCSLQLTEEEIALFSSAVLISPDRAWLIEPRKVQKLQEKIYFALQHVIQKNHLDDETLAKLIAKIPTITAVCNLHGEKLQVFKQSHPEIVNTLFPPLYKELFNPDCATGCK

Take `NC(=O)C(F)(F)C(F)(F)C(F)(F)C(F)(F)C(F)(F)C(F)(F)C(F)(F)F`: the result in [1], in assay [2], in assay [3], in assay [4], in assay [5] and in assay [6] was inactive. In addition, the outcome in assay [7] and in assay [8] was inactive.
With `O=S(=O)(Cl)C(F)(F)C(F)(F)C(F)(F)C(F)(F)C(F)(F)C(F)(F)C(F)(F)C(F)(F)F`, the result in assay [1], in assay [2], in assay [9], in assay [3], in assay [7] and in [8] was inactive. In addition, the AC50 in assay [5] was 46.5 µM (active) and 39.2 µM (active); in assay [6] it was 46.4 µM (active) and 47.1 µM (active).
For `Cc1ccc([N+](=O)[O-])c(C)c1`, the outcome in [1], in assay [2], in assay [9], in [3] and in [4] was inactive.
In the case of `Cc1cc(=O)[nH]c(C(C)C)n1`, the result in assay [1], in assay [2] and in assay [3] was inactive.
On to `O=S(=O)(O)CCC(F)(F)C(F)(F)C(F)(F)C(F)(F)C(F)(F)C(F)(F)C(F)(F)C(F)(F)F`, for which the outcome in assay [1], in [2], in [9], in assay [5], in assay [6] and in assay [7] was inactive. Also, in assay [8], the outcome was inactive.
As for `O=C1C=CC(=O)N1c1ccc(Cc2ccc(N3C(=O)C=CC3=O)cc2)cc1`, the compound was called inactive in assay [1], in [2], in assay [9], in assay [3] and in assay [4]. In addition, the AC50 is 8.52 µM (active) in assay [5]; 3.26 µM (active) in [6]; 8.09 µM (active) in assay [7]; 7.61 µM (active) in assay [10]; 5.74 µM (active) in assay [8].
Consider `CC(C)OC=O`, for which the result in assay [1], in assay [9] and in [3] was inactive.
In the case of `O=c1[nH]cccc1O`, the compound was classed as inactive in assay [1], in [2] and in assay [4].
As for `O=C(Cl)C(F)(F)C(F)(F)C(F)(F)C(F)(F)C(F)(F)C(F)(F)C(F)(F)F`, the result in assay [1], in assay [2], in assay [9], in assay [4], in assay [5] and in assay [6] was inactive. Moreover, the result in assay [7], in assay [10] and in assay [8] was inactive. Also, the AC50 in [3] is 34.6 µM (active).
With `CCOC(OCC)OCC`, the call in assay [1], in assay [2] and in assay [9] was inactive.
As for `Nc1c(Br)cc([N+](=O)[O-])cc1Br`, the compound was classed as inactive in assay [1], in [2], in assay [9] and in assay [4].
As to `O=S(=O)(O)c1ccc(Cl)cc1`, the compound was classed as inactive in assay [1] and in assay [9].
For the compound `CSc1ccc(Cl)cc1`, the call in [1], in assay [2] and in assay [4] was inactive.
Consider `CCCCCC/C=C/CCCCCCCC(=O)O`, for which the result in assay [1] and in [2] was inactive. Also, the AC50 in [9] is 100 µM (active).
On to `COc1ccccc1C=O`, for which the call in assay [1], in assay [9], in assay [3] and in assay [4] was inactive.
`CCOCN(C(=O)CS(=O)(=O)O)c1c(C)cccc1CC`: the call in [1], in assay [2] and in [4] was inactive.
Take `Cc1cc(O)c(C(C)(C)C)cc1C(C)(C)C`: the result in assay [1], in [2] and in [4] was inactive. Moreover, the AC50 in [9] is 7.4 µM (active); in assay [3] it was 2.58 µM (active); in [5], 3.91 µM (active); in assay [6], 4.77 µM (active); in assay [7], 4.59 µM (active); in assay [10], 3.83 µM (active). In assay [8], the AC50 was 3.17 µM (active).
Regarding `O=C(c1ccccc1)c1ccc(O)cc1O`, the compound was classed as inactive in assay [1], in assay [2], in assay [4], in assay [5], in assay [6] and in [7]. Also, the result in assay [10] and in [8] was inactive. Besides, the concentration at half-maximal activity (AC50) in assay [3] is 35 µM (active).
On to `CC(C)(C)c1cc(CCC(=O)OCC(COC(=O)CCc2cc(C(C)(C)C)c(O)c(C(C)(C)C)c2)(COC(=O)CCc2cc(C(C)(C)C)c(O)c(C(C)(C)C)c2)COC(=O)CCc2cc(C(C)(C)C)c(O)c(C(C)(C)C)c2)cc(C(C)(C)C)c1O`, for which the compound was classed as inactive in assay [1] and in assay [2]. Besides, in assay [3], the AC50 was 22.3 µM (active).
On to `CC(C)C(=O)OCc1ccccc1`, for which the result in [1] and in assay [9] was inactive.
Turning to `Brc1ccccn1`, the outcome in [1], in assay [2], in assay [9] and in assay [4] was inactive.
With `O=C(O)CCC(F)(F)C(F)(F)C(F)(F)C(F)(F)C(F)(F)C(F)(F)C(F)(F)F`, the call in [1], in assay [2], in assay [9], in assay [5], in assay [6] and in assay [7] was inactive. The outcome in [8] was inactive. For the same compound, the AC50 in [3] was 41.3 µM (active).
In the case of `COC(F)(C(F)F)C(F)(F)F` (stereo not given), the result in assay [1], in assay [2], in assay [9], in assay [4], in assay [5] and in [6] was inactive. The result in assay [7], in assay [10] and in [8] was inactive.
In the case of `CCC/C=C/CO`, the compound was called inactive in [1], in assay [9] and in assay [3].
For `COC(=O)c1ccc(C=O)cc1`, the result in [1] and in assay [2] was inactive.
In the case of `CCOC(=O)C1CC(=O)C(=C(O)C2CC2)C(=O)C1` (stereo not given), the outcome in assay [1] was inactive.
On to `CCc1cccc(C)c1N(C(=O)C(=O)O)C(C)COC` (stereo not given), for which the call in assay [1], in assay [2], in assay [9] and in [3] was inactive.
Regarding `CC(=O)c1ccccc1N`, the compound was called inactive in assay [1], in [2], in [9], in assay [3] and in assay [4].
`C=CCOC(=O)CC(C)C`: the compound was called inactive in assay [1] and in [2].
Consider `O=c1cccc[nH]1`, for which the result in assay [1], in assay [2], in assay [9] and in assay [3] was inactive.
On to `CCc1cc(Cc2cc(CC)c(N)c(CC)c2)cc(CC)c1N`, for which the compound was classed as inactive in assay [1] and in [9].
As to `CN(N=O)C(=O)N[C@@H]1[C@@H](O)[C@H](O)[C@@H](CO)O[C@@H]1O`, the outcome in assay [1], in [2], in [9] and in assay [4] was inactive.
For `N#Cc1ccccc1O`, the compound was classed as inactive in [1], in [2], in assay [9] and in assay [3].
`Cc1cc(C)c(O)c(C(C)(C)C)c1`: the compound was classed as inactive in [1], in assay [2], in assay [9] and in [4]. For the same compound, the AC50 was 28.9 µM (active) in assay [3]; 28.9 µM (active) in assay [5]; 32.6 µM (active) in [6]; 29 µM (active) in assay [7]; 30.7 µM (active) in [10]; 15.8 µM (active) in assay [8].
With `CC(C)OC(=O)COc1ccc(Cl)cc1Cl`, the result in [1] was inactive.
With `O=C(O)C(F)(F)C(F)(F)C(F)(F)C(F)(F)C(F)(F)C(F)(F)C(F)F`, the compound was called inactive in assay [1], in [2], in assay [9], in [3], in [4] and in assay [5]. The outcome in assay [6], in assay [7] and in assay [8] was inactive.

One may read the AC50 as the concentration at which the activity in the assay is half-maximal.
